From the supplement of paper PMC6555819

System: PXR homodimer (NR concentration 270 nM)
Assay: PBM binding z-score (relative to random genomic background probes); higher = stronger binding; sequences stand for … in GC…GCGATTGACAGCGTAGAATGAAGG
How it was run: (§1)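 Antibodies against each partner of ligand-free nuclear receptor dimers (one per run) detected binding on custom Agilent 4×180K protein-binding microarrays after 1 h incubation. The double-stranded probes had 34-nt variable regions carrying direct-repeat seeds, single-nucleotide variants, half-site ablations and random human genomic background sequences. Binding z-scores, from regression-normalized fluorescence, use the random background probes as reference.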

Sequence | PBM binding z-score
ATCGAAAGGTCGACGAGGTGAATATACACCGTTT | 1.24
CGTCCTAGGTCAAGGTCAGTGAAAGAGACTCGAA | 0.941
CTCGAAAGGTCGTGCTCAGGTGAGCATACCAAAC | -0.196
ATCGAAAGGTCGAAGGTGAGTATACCCACCCGAA | -0.372
CCGGCTGGGGCAGAAAGGTTACCATACCATCCGG | -0.199
AGAATGAGGTTATTAAGACCAGGGAATTGCGGTC | -0.304
ATCGAACGGTCGAAGGTGAGTATACCCACCCGAA | -0.523
CATACAGGGTCAGCTAGGCAAGAGTAGGGACGGC | -0.336
AGAATGAGGTTAAGATCAGGGAAACAGAATACAT | 0.732
ACAGACAGGTGAGGGAAGGTAACTCAGCTGGACG | -0.0527
GCTAGTTGGTCAGTAGAAGGTCACACACCGGTCG | 1.11
CCAGACAGGTGAGAAGGCAACTCAGCCTCGATTA | -0.133
ATCTCTAGGTAAAGTTCCGTGAAAGATCGATAGA | 0.396
TCTAGTTGGTCACGGAGGTCACGCACGACGGGTA | 1.26
TTACCATGGTGAAAGGTCGTTGATGCACGCCTTG | 0.676
CGAACTAGGTCATTGACAGGACATTGAATAGTAA | 0.404
GGAACGAGGGCAAGTAGATAGCAGAGTTTGATGG | 0.589
AGAACGAGGGCACGCTGAGTTGATCGCAGAGTAG | 0.103
CATCCAGGGTCAGCTAGGCCAGAGTAGGGACGGC | -0.182
CCGAGTAGGTTATGGGGAATTCAGGCAACGGTGA | 0.469

Sequence | PBM binding z-score
ACTCGGAGGACAAAGGTCGGAGCTACGCCAGTGA | -0.332
GGAACGAGGGCAAAGTTGACAGCATCTGTCGACG | 0.0135
TCTTGTTGATCAAGCAGGTTAAGAAAGCCTGAGT | 0.159
CCGAGTAGGTTATGGGGCCTTCAGGCAACGGTGA | -0.427
TCTCGGAGGACGCGAAAGGTCAGAGCTCGACATC | 0.0066
TAGCCTAGGTCAGATTGGGCCAGTATACGCTATA | -0.72
GATATTAGTTGAAAGGGCAACCGAATGATTCTCG | 0.916
GGAACGAGGGCAAGCTGATAGCAGAGTTTGATGG | 0.429
CCGACTGGGGCACGGTTACCATAACGCACAGCCA | -0.44
GCAGACAGGTGGAACGCAGGTAACTCAGGGTGGC | -0.596
AGAATGAGGCTATACGTAGATCAGGGAAGAAAGT | -0.0563
CCAGACAGGTGAGAAGGTACCTCAGCCTCGATTA | -0.569
GCTAGCAGGCCATTTGCGTCACTCAATGACGGGC | -0.856
ATCGAAAGTTCGACGAGGTGAGTATACACCGTTT | 2.24
CCTCAGAGGACAACAGGAGGTCAGAGCTGCCAGA | 0.295
CGTCAAAGTTCAACTAAGGTAACGTACAGCACGC | 4.77
GAAACAGGGTCAAGGCCAGAGTACGCGTATTGAT | 0.162
GCTTGTAGATCAAGGTTAAGAACGACTAAGCTAA | -0.0676
TCTTGTAGATCAAAGGTTAAGAATGCCGAAGCCT | -0.149
GCTTGTAGTTCAAGGTTAAGAAAGACTAAGCTAA | 0.883

System: RARa:RXR (NR concentration 270 nM, RXRa partner concentration 90 nM)
Assay: as above
How it was run: as §1

Sequence | PBM binding z-score
ATCGAAAGGTCGACGAGGTGAATATACACCGTTT | 4.49
CGTCCTAGGTCAAGGTCAGTGAAAGAGACTCGAA | 4.02
CTCGAAAGGTCGTGCTCAGGTGAGCATACCAAAC | 4.74
ATCGAAAGGTCGAAGGTGAGTATACCCACCCGAA | 3.94
CCGGCTGGGGCAGAAAGGTTACCATACCATCCGG | 1.52
AGAATGAGGTTATTAAGACCAGGGAATTGCGGTC | 1.49
ATCGAACGGTCGAAGGTGAGTATACCCACCCGAA | 0.0689
CATACAGGGTCAGCTAGGCAAGAGTAGGGACGGC | 2.62
AGAATGAGGTTAAGATCAGGGAAACAGAATACAT | 2.08
ACAGACAGGTGAGGGAAGGTAACTCAGCTGGACG | 0.343
GCTAGTTGGTCAGTAGAAGGTCACACACCGGTCG | 3.73
CCAGACAGGTGAGAAGGCAACTCAGCCTCGATTA | -0.209
ATCTCTAGGTAAAGTTCCGTGAAAGATCGATAGA | 0.388
TCTAGTTGGTCACGGAGGTCACGCACGACGGGTA | 5.23
TTACCATGGTGAAAGGTCGTTGATGCACGCCTTG | 3.2
CGAACTAGGTCATTGACAGGACATTGAATAGTAA | 2.06
GGAACGAGGGCAAGTAGATAGCAGAGTTTGATGG | 0.247
AGAACGAGGGCACGCTGAGTTGATCGCAGAGTAG | 0.735
CATCCAGGGTCAGCTAGGCCAGAGTAGGGACGGC | 3.25
CCGAGTAGGTTATGGGGAATTCAGGCAACGGTGA | 0.654

Sequence | PBM binding z-score
ACTCGGAGGACAAAGGTCGGAGCTACGCCAGTGA | 1.84
GGAACGAGGGCAAAGTTGACAGCATCTGTCGACG | 2.66
TCTTGTTGATCAAGCAGGTTAAGAAAGCCTGAGT | 0.176
CCGAGTAGGTTATGGGGCCTTCAGGCAACGGTGA | 0.0801
TCTCGGAGGACGCGAAAGGTCAGAGCTCGACATC | 4.09
TAGCCTAGGTCAGATTGGGCCAGTATACGCTATA | 0.891
GATATTAGTTGAAAGGGCAACCGAATGATTCTCG | 1.81
GGAACGAGGGCAAGCTGATAGCAGAGTTTGATGG | -0.0859
CCGACTGGGGCACGGTTACCATAACGCACAGCCA | -0.139
GCAGACAGGTGGAACGCAGGTAACTCAGGGTGGC | -0.428
AGAATGAGGCTATACGTAGATCAGGGAAGAAAGT | -0.0968
CCAGACAGGTGAGAAGGTACCTCAGCCTCGATTA | -0.0825
GCTAGCAGGCCATTTGCGTCACTCAATGACGGGC | -0.774
ATCGAAAGTTCGACGAGGTGAGTATACACCGTTT | 1.03
CCTCAGAGGACAACAGGAGGTCAGAGCTGCCAGA | 2.24
CGTCAAAGTTCAACTAAGGTAACGTACAGCACGC | 4.72
GAAACAGGGTCAAGGCCAGAGTACGCGTATTGAT | 4.58
GCTTGTAGATCAAGGTTAAGAACGACTAAGCTAA | 0.827
TCTTGTAGATCAAAGGTTAAGAATGCCGAAGCCT | 2.85
GCTTGTAGTTCAAGGTTAAGAAAGACTAAGCTAA | 1.74
